Test systems include SR leukemia; RPMI-8226 leukemia; OVCAR-8 ovarian; OVCAR-5 ovarian; OVCAR-4 ovarian; SK-OV-3 ovarian; IGROV1 ovarian; OVCAR-3 ovarian; HS 578T breast; NCI/ADR-RES ovarian; T-47D breast; BT-549 breast; MDA-MB-435 melanoma; SW-620 colon; MCF7 breast; HCT-116 colon; HCC-2998 colon; KM12 colon; MDA-MB-468 breast.
What all share (test): NCI-60 one-dose screen, 48 h (100 = growth as untreated, 0 = no growth, -100 = all killed)
Common to all, as to settings: 10 µM unless noted

About 83,000 compounds went through this panel and 20% of them were active in at least one assay; those are over-represented in the sample as a whole.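 Step 1: grow cells in 96-well plates. Step 2: add test compound at a single concentration. Step 3: incubate 48 h. Step 4: record percent growth.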 Values without a mark were called inactive. Activity calls are given as the source filed them. How the source made its calls: active means growth percent below 10; inactive means the rest.

In the case of `Cc1ccc(C(=O)NN2C(=O)/C(=C/C=C/c3ccc([N+](=O)[O-])o3)SC2=S)cc1`, the growth was 2.44% (active) in the experiment with SR leukemia; -1.56% (active) with RPMI-8226 leukemia; -75.9% (active) in the experiment on OVCAR-8 ovarian; -94.9% (active) in the experiment with OVCAR-5 ovarian; -100% (active) in the experiment with OVCAR-4 ovarian; -78.1% (active) in the experiment on SK-OV-3 ovarian. Moreover, the growth is -90.3% (active) in the experiment with IGROV1 ovarian; -97.3% (active) with OVCAR-3 ovarian; -18.3% (active) in the experiment with HS 578T breast; -48.8% (active) in the experiment with NCI/ADR-RES ovarian; -61.1% (active) in the experiment with T-47D breast; -90% (active) with BT-549 breast. The growth was -66.3% (active) in the experiment with MDA-MB-435 melanoma; -69.1% (active) in the experiment with SW-620 colon; -49.2% (active) in the experiment with MCF7 breast; -77.7% (active) in the experiment on HCT-116 colon; -90% (active) with HCC-2998 colon; -83.2% (active) with KM12 colon. In the experiment with MDA-MB-468 breast, the growth was -85.7% (active).
Turning to `CCOC(=O)/C=C/c1cccc2c1C(=O)NC(C)(c1cc3cc(Br)ccc3oc1=O)N2` (configuration not stated), the growth is 27.7% in the experiment with SR leukemia; 32% in the experiment on RPMI-8226 leukemia; 37.8% with OVCAR-8 ovarian; 76.4% in the experiment on OVCAR-5 ovarian; 40.2% in the experiment with OVCAR-4 ovarian; 38.6% with SK-OV-3 ovarian. The growth was 18.2% with IGROV1 ovarian; 48.4% with OVCAR-3 ovarian; 63.2% with HS 578T breast; 42.2% in the experiment with NCI/ADR-RES ovarian; 18.2% in the experiment on T-47D breast; -66.3% (active) in the experiment with BT-549 breast. For the same compound, the growth is 54.7% in the experiment on MDA-MB-435 melanoma; 61.2% in the experiment with SW-620 colon; 35.3% in the experiment on MCF7 breast; 32.2% in the experiment with HCT-116 colon; 68.8% with HCC-2998 colon; 41.1% with KM12 colon. Also, the growth in the experiment with MDA-MB-468 breast was 32.3%.
`Cc1ccc(C(SCCNCc2cc(N(C)C)ccn2)(c2ccccc2)c2ccccc2)cc1`: the growth in the experiment on SR leukemia was -45.1% (active); in the experiment with RPMI-8226 leukemia it was -54.6% (active); with OVCAR-8 ovarian, -52.5% (active); with OVCAR-5 ovarian, -19.9% (active); with OVCAR-4 ovarian, 11.4%; in the experiment on SK-OV-3 ovarian it was -10.5% (active). In addition, the growth in the experiment on IGROV1 ovarian was 6.28% (active); with OVCAR-3 ovarian it was -46.7% (active); with HS 578T breast, -45.7% (active); in the experiment with NCI/ADR-RES ovarian, -56.8% (active); with T-47D breast, -39% (active); with BT-549 breast, -51.8% (active). Besides, the growth with MDA-MB-435 melanoma is -75.4% (active); in the experiment on SW-620 colon, -79.4% (active); in the experiment on MCF7 breast, -80.5% (active); in the experiment with HCT-116 colon, -80.5% (active); in the experiment with HCC-2998 colon, -93.8% (active); in the experiment with KM12 colon it was -40.1% (active). The growth in the experiment on MDA-MB-468 breast is -69.5% (active).
As to `COc1ccc2[nH]cc(-c3nc(N)nnc3-c3cn(C)c4ncccc34)c2c1`, the growth was 33.5% with SR leukemia; 58.2% with RPMI-8226 leukemia; 64.4% in the experiment on OVCAR-8 ovarian; 77.9% with OVCAR-5 ovarian; 78% with OVCAR-4 ovarian; 86.3% with SK-OV-3 ovarian. For the same compound, the growth with IGROV1 ovarian was 32.9%; in the experiment on OVCAR-3 ovarian, 16.2%; with HS 578T breast it was 37.2%; with NCI/ADR-RES ovarian, 99%; in the experiment on T-47D breast, 50.8%; with BT-549 breast, 36.5%. In addition, the growth in the experiment with MDA-MB-435 melanoma was -1.52% (active); with SW-620 colon, 39.4%; in the experiment on MCF7 breast, 25.6%; with HCT-116 colon, 26.7%; in the experiment on HCC-2998 colon it was 80.2%; in the experiment with KM12 colon it was 16.6%. In the experiment on MDA-MB-468 breast, the growth was 27.6%.
In the case of `COc1ccc(NC(=O)[C@@H](N)Cc2ccccc2)cc1C(=O)Nc1cccc(C2CC(=O)c3c(cc(OC)c(OC)c3OC)O2)c1` (some centres not stated), the growth in the experiment with SR leukemia is 14.7%; in the experiment with RPMI-8226 leukemia, 20.2%; with OVCAR-8 ovarian, 29.1%; in the experiment with OVCAR-5 ovarian it was 101%; with OVCAR-4 ovarian, 54.7%; in the experiment with SK-OV-3 ovarian, 152%. Moreover, the growth was 74.5% with IGROV1 ovarian; 64% with OVCAR-3 ovarian; 77.6% in the experiment on HS 578T breast; 39.3% with NCI/ADR-RES ovarian; 25.3% in the experiment with T-47D breast; 19.8% in the experiment on BT-549 breast. For the same compound, the growth in the experiment on MDA-MB-435 melanoma is 56.8%; in the experiment on SW-620 colon, 50.9%; with MCF7 breast it was 28.1%; in the experiment on HCT-116 colon, 45.2%; in the experiment with HCC-2998 colon it was 114%; in the experiment on KM12 colon, 35.1%. In addition, the growth in the experiment on MDA-MB-468 breast was 44.3%.
As to `CC(C)Sc1nc(NCCc2c[nH]c3ccccc23)c(C#N)c(-c2ccccc2)n1`, the growth in the experiment on SR leukemia is -17.2% (active); in the experiment with RPMI-8226 leukemia, 7.27% (active); with OVCAR-8 ovarian it was 38%; with OVCAR-5 ovarian, 68.7%; in the experiment with OVCAR-4 ovarian, 53.6%; in the experiment with SK-OV-3 ovarian it was 70.2%. In addition, the growth in the experiment on IGROV1 ovarian is 87.8%; with OVCAR-3 ovarian it was 44.4%; with HS 578T breast, 8.79% (active); in the experiment on NCI/ADR-RES ovarian, 15.1%; in the experiment on T-47D breast it was -9.65% (active); in the experiment on BT-549 breast, 55.1%. Further, the growth was 48.1% in the experiment on MDA-MB-435 melanoma; -11.6% (active) in the experiment with SW-620 colon; -22.5% (active) in the experiment on MCF7 breast; 0.232% (active) in the experiment on HCT-116 colon; 4.86% (active) with HCC-2998 colon; 6.51% (active) with KM12 colon. The growth in the experiment with MDA-MB-468 breast was -4.09% (active).
Take `CC(C)CSc1nc(NCCc2c[nH]c3ccccc23)c(C#N)c(-c2ccc(F)cc2)n1`: the growth with SR leukemia was 3.42% (active); with RPMI-8226 leukemia, 31.5%; in the experiment on OVCAR-8 ovarian it was 59.5%; in the experiment on OVCAR-5 ovarian it was 101%; in the experiment with OVCAR-4 ovarian, 72.8%; with SK-OV-3 ovarian it was 57.9%. Further, the growth in the experiment on IGROV1 ovarian is 78.3%; in the experiment with OVCAR-3 ovarian it was 76.9%; with HS 578T breast, 39.6%; in the experiment on NCI/ADR-RES ovarian it was 39.9%; in the experiment with T-47D breast it was 24.6%; in the experiment on BT-549 breast it was 72.1%. Also, the growth with MDA-MB-435 melanoma is 59.1%; in the experiment with SW-620 colon, 38%; with MCF7 breast, 22.5%; in the experiment on HCT-116 colon, 11.3%; in the experiment with HCC-2998 colon it was 32.5%; with KM12 colon it was 24%. In the experiment with MDA-MB-468 breast, the growth was 54.3%.
Turning to `CC1(C)CC[C@]2(C(=O)O)CC[C@]3(C)C(=CCC4[C@@]5(C)C[C@@H](O)[C@@H]6OC(c7cccc(Br)c7)OC[C@@]6(C)C5CC[C@]43C)C2C1` (some centres not stated), the growth with SR leukemia is 30.6%; with RPMI-8226 leukemia it was 18.9%; in the experiment with OVCAR-8 ovarian, 40%; with OVCAR-5 ovarian, 67.5%; in the experiment on OVCAR-4 ovarian it was 52.4%; with SK-OV-3 ovarian it was 101%. The growth in the experiment with IGROV1 ovarian is 66.7%; in the experiment on OVCAR-3 ovarian, 34.9%; in the experiment with HS 578T breast, 65.3%; in the experiment with NCI/ADR-RES ovarian it was 40.6%; with T-47D breast, 39.4%; in the experiment on BT-549 breast, 44.4%. The growth in the experiment with MDA-MB-435 melanoma was 61.2%; in the experiment with SW-620 colon it was 25%; in the experiment with MCF7 breast, 18.6%; in the experiment on HCT-116 colon, 10.8%; in the experiment with HCC-2998 colon it was 34.8%; in the experiment with KM12 colon, 20.8%. In the experiment on MDA-MB-468 breast, the growth is 23.6%.

These data come from PubChem BioAssay (NCI).
